These results are taken from paper PMC11062922 (Nature Chemical Biology, 2023).

Common to all, as to set-up: species or system human, MV4-11 + K-562 + COLO205 + SK-N-BE2 + OVCAR-8
Experiment [1] concerns ABL1. To be noted: read-out: apparent Kd, n = 1.
Experiment [2] concerns ABL2. Conditions: read-out: apparent Kd, n = 1.
Experiment [3] has as its system BCR. Conditions: read-out: apparent Kd, n = 1.
The subject of experiment [4] is FYN. To be noted: read-out: apparent Kd, n = 1.
Experiment [5] has as its system GAK. To be noted: read-out: apparent Kd, n = 1.
For experiment [6], the system named is LCK. To be noted: read-out: apparent Kd, n = 1.
Experiment [7] relates to RIPK3. Conditions: read-out: apparent Kd, n = 1.
The test system of experiment [8] is TNK1. Conditions: read-out: apparent Kd, n = 1.
In experiment [9] the test system is YES1. Conditions: read-out: apparent Kd, n = 1.
The test system of experiment [10] is HCK. Conditions: read-out: apparent Kd, compound concentrations: 100 nM and 1000 nM (sheet 'Samples'), n = 1.
In experiment [11] the test system is RET. To be noted: read-out: apparent Kd, compound concentrations: 100 nM and 1000 nM (sheet 'Samples'), n = 1.
For experiment [12], the system named is RIPK2. To be noted: read-out: apparent Kd, compound concentrations: 100 nM and 1000 nM (sheet 'Samples'), n = 1.
Experiment [13] relates to PTK6. Conditions: read-out: apparent Kd, compound concentrations: 100 nM and 1000 nM (sheet 'Samples'), n = 1.
[14] abbreviates: compound concentrations:100 nM and 1000 nM (sheet 'Samples').

Where two headings read alike, the source gives them in different places.

For `CC(C)c1nc(-c2ccc(F)c(NS(=O)(=O)c3c(F)cccc3F)c2)c(-c2ccnc(Nc3ccc(N4CCOCC4)nc3)n2)s1` [GSK1804250A], the potency estimated from few doses is 970 nM in experiment [1] (setting [14]); 126 nM in experiment [2] (setting [14]); 954 nM in experiment [3] (setting [14]); 944 nM in experiment [4] (setting [14]); 600 nM in experiment [5] (setting [14]); 342 nM in experiment [6] (setting [14]). Further, the potency estimated from few doses is 2130 nM in [7] (setting [14]), 328 nM in experiment [8] (setting [14]) and 679 nM in [9] (setting [14]).

For `Cn1cc(-c2ccc3c(c2)CCN3C(=O)Cc2cc(F)cc(C(F)(F)F)c2)c2c(N)ncnc21` [GSK2635225A], the potency estimated from few doses was 1130 nM in [1] (compound concentrations: 100 nM and 1000 nM (sheet 'Samples'), CATDS: 0.14527180827686201); 647 nM in experiment [2] (compound concentrations: 100 nM and 1000 nM (sheet 'Samples'), CATDS: 0.18446738219414099).

Consider `CC(=O)N1CCN(c2ccc(Nc3nccc(-c4sc(C(C)C)nc4-c4cccc(NS(=O)(=O)c5cccc(Cl)c5)c4)n3)cn2)CC1` [GSK1660437A], for which the potency estimated from few doses in experiment [2] (compound concentrations: 100 nM and 1000 nM (sheet 'Samples'), CATDS: 7.86907844661483E-2) was 351 nM; in experiment [4] (compound concentrations: 100 nM and 1000 nM (sheet 'Samples'), CATDS: 4.41921751489057E-2), 1120 nM; in [5] (compound concentrations: 100 nM and 1000 nM (sheet 'Samples'), CATDS: 7.8355019854230004E-2) it was 353 nM; in [6] (compound concentrations: 100 nM and 1000 nM (sheet 'Samples'), CATDS: 4.6764709487854099E-2), 973 nM; in experiment [7] (compound concentrations: 100 nM and 1000 nM (sheet 'Samples'), CATDS: 3.6291204942441098E-2), 2010 nM; in experiment [8] (compound concentrations: 100 nM and 1000 nM (sheet 'Samples'), CATDS: 7.10025614221442E-2), 418 nM. For the same compound, the potency estimated from few doses in experiment [9] (compound concentrations: 100 nM and 1000 nM (sheet 'Samples'), CATDS: 4.9089753875203201E-2) was 868 nM.

Turning to `NS(=O)(=O)CCc1cccc(Nc2nccc(-c3c(-c4cccc(NC(=O)c5c(F)cccc5F)c4)nn4ccccc34)n2)c1` [GSK336735A], the potency estimated from few doses in [2] (compound concentrations: 100 nM and 1000 nM (sheet 'Samples'), CATDS: 7.5550907623065294E-2) is 635 nM; in [4] (compound concentrations: 100 nM and 1000 nM (sheet 'Samples'), CATDS: 5.89205391615404E-2), 1140 nM; in experiment [10] (CATDS: 9.1712833747147296E-2), 439 nM; in experiment [6] (compound concentrations: 100 nM and 1000 nM (sheet 'Samples'), CATDS: 8.1556930046594894E-2), 546 nM; in [11] (CATDS: 0.15467463345214499), 196 nM; in experiment [7] (compound concentrations: 100 nM and 1000 nM (sheet 'Samples'), CATDS: 7.11931563666406E-2), 719 nM. Further, the potency estimated from few doses is 475 nM in experiment [8] (compound concentrations: 100 nM and 1000 nM (sheet 'Samples'), CATDS: 8.7840058842797303E-2); 354 nM in [9] (compound concentrations: 100 nM and 1000 nM (sheet 'Samples'), CATDS: 0.104182093569698).

Regarding `Nc1ncc(-c2cn[nH]c2)c2scc(-c3ccc4c(c3)CCN4C(=O)Cc3ccccc3)c12` [GSK2593067A], the potency estimated from few doses was 1560 nM in experiment [1] (compound concentrations: 100 nM and 1000 nM (sheet 'Samples'), CATDS: 6.1234065339549101E-2); 841 nM in experiment [6] (compound concentrations: 100 nM and 1000 nM (sheet 'Samples'), CATDS: 7.5344179504310702E-2); 848 nM in experiment [12] (CATDS: 7.5110526663463406E-2).

In the case of `Fc1cc(Cl)ccc1Nc1ccnc2cc(-c3ccc(CN4CCOCC4)o3)ccc12` [GW560109X], the potency estimated from few doses in experiment [1] (compound concentrations: 100 nM and 1000 nM (sheet 'Samples'), CATDS: 5.7871370068112001E-2) was 1200 nM; in experiment [2] (compound concentrations: 100 nM and 1000 nM (sheet 'Samples'), CATDS: 6.6885266429186699E-2), 810 nM; in experiment [3] (compound concentrations: 100 nM and 1000 nM (sheet 'Samples'), CATDS: 0.27388815671753503), 66.4 nM; in [5] (compound concentrations: 100 nM and 1000 nM (sheet 'Samples'), CATDS: 5.9630252923923099E-2), 1100 nM; in [10] (CATDS: 5.4118184617509203E-2) it was 1480 nM; in experiment [13] (CATDS: 6.7887281457167797E-2), 780 nM. Also, the potency estimated from few doses in experiment [11] (CATDS: 9.1999760709611106E-2) is 400 nM; in experiment [12] (CATDS: 0.235092034784944) it was 82.6 nM; in experiment [7] (compound concentrations: 100 nM and 1000 nM (sheet 'Samples'), CATDS: 7.3765709446288102E-2), 641 nM.

On to `CS(=O)(=O)Cc1ccc(Nc2nccc(-c3c(-c4cccc(NC(=O)c5c(F)cccc5F)c4)nn4ccccc34)n2)cc1` [GSK323543A], for which the potency estimated from few doses in [2] (compound concentrations: 100 nM and 1000 nM (sheet 'Samples'), CATDS: 7.35852808685315E-2) was 971 nM; in experiment [10] (CATDS: 9.4870937315331097E-2) it was 576 nM; in experiment [6] (compound concentrations: 100 nM and 1000 nM (sheet 'Samples'), CATDS: 7.3424400867348402E-2), 976 nM; in [11] (CATDS: 0.14439255275757601) it was 289 nM; in experiment [7] (compound concentrations: 100 nM and 1000 nM (sheet 'Samples'), CATDS: 7.2905332862385097E-2), 992 nM; in experiment [8] (compound concentrations: 100 nM and 1000 nM (sheet 'Samples'), CATDS: 0.144635692896082) it was 288 nM. In [9] (compound concentrations: 100 nM and 1000 nM (sheet 'Samples'), CATDS: 0.11796638249333601), the potency estimated from few doses is 395 nM.

Turning to `c1ccc(Oc2ccc(Nc3ccnc4cc(-c5ccc(CN6CCCCC6)o5)ccc34)cc2)nc1` [GW567143X], the potency estimated from few doses is 634 nM in [1] (compound concentrations: 100 nM and 1000 nM (sheet 'Samples'), CATDS: 4.7219356438219597E-2); 771 nM in experiment [4] (compound concentrations: 100 nM and 1000 nM (sheet 'Samples'), CATDS: 4.4213624367354799E-2); 895 nM in [5] (compound concentrations: 100 nM and 1000 nM (sheet 'Samples'), CATDS: 4.2163459383367997E-2); 68.8 nM in experiment [10] (CATDS: 0.14005546575241301); 515 nM in experiment [6] (compound concentrations: 100 nM and 1000 nM (sheet 'Samples'), CATDS: 5.0953813421882002E-2); 72.4 nM in experiment [13] (CATDS: 0.13556199485993101). The potency estimated from few doses in experiment [12] (CATDS: 0.12946024003761) was 77.9 nM; in [7] (compound concentrations: 100 nM and 1000 nM (sheet 'Samples'), CATDS: 4.1439147975506997E-2), 948 nM; in [9] (compound concentrations: 100 nM and 1000 nM (sheet 'Samples'), CATDS: 5.50755734526098E-2), 421 nM.
